Where “and” joins values, the source holds several entries; their conditions need not be identical. Identical values can stand only once. Inconclusive results are not listed. Calls of active or inactive are those of the source. How the source made its calls: active means hit-call score of the fitted dose curve at least 0.9, where 1 is the maximum; inconclusive means response in the unintended direction; inactive means score below 0.9.
Each molecule was assayed on frog Estrogen Receptor (ER2), gene 100174814 (assay: ATG_frER2_XSP2: Attagene TRANS-FACTORIAL Multi-Species (XSP2) HepG2 Assay for frog Estrogen Receptor (ER2) (AID 2283828)).
Summary of the method: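 Induction of reporter mRNA, baseline set by DMSO, is the endpoint. The panel was run in transfected HepG2 cells over 24 h, with 3 nM 6-alpha-fluorotestosterone and 1.5 nM norgestrel present to stimulate androgen receptor.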
For Clc1nc(Cl)c(Cl)c(Cl)c1Cl, the AC50 was 26 µM (active). For Oc1ccc2c(c1)-c1ccccc1C2, the AC50 was 6.95 µM (active) and 3.52 µM (active). For O=P(OC(CCl)CCl)(OC(CCl)CCl)OC(CCl)CCl, the outcome was “inactive”.

These molecules were tested against Peroxisome proliferator-activated receptor gamma (Homo sapiens) (UniProt P37231) (assay: ATG_hPPARg_XSP2: Attagene TRANS-FACTORIAL Multi-Species (XSP2) HepG2 Assay for human Peroxisome Proliferator-activated Receptor gamma (PPARg) (AID 2283829);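 further: actives raise reporter mRNA above DMSO so AC50 reflects PPARg activation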).
Chain of Peroxisome proliferator-activated receptor gamma (Homo sapiens) (P37231 whole entry, looked up, the tested form may be a part): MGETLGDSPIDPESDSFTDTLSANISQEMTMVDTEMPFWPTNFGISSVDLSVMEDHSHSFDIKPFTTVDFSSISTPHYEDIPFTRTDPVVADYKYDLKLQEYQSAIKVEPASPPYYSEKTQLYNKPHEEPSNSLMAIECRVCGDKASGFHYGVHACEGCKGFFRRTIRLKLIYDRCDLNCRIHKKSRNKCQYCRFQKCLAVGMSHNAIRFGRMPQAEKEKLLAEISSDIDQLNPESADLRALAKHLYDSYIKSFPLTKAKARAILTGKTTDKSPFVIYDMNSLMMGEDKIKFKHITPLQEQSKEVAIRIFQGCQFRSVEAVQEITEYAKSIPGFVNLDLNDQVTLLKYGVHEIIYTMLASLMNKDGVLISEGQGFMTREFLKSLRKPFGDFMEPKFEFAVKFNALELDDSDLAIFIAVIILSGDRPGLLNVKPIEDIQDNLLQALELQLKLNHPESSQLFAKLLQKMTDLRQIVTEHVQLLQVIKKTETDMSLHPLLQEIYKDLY
Summary of the method: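 Multiplexed transactivation in transfected HepG2 liver cells. Gal4-chimeric receptor activity reported as induced reporter transcript after 24 h.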
Clc1nc(Cl)c(Cl)c(Cl)c1Cl was tested, and the AC50 was 1.04 µM (active) and 14.9 µM (active). Oc1ccc2c(c1)-c1ccccc1C2 was tested, and the AC50 was 19.8 µM (active) and 28.4 µM (active). For O=P(OC(CCl)CCl)(OC(CCl)CCl)OC(CCl)CCl, the AC50 was 50.5 µM (active).

Each molecule was assayed against mouse Peroxisome Proliferator-activated Receptor gamma (PPARg), Pparg (gene 19016) (UniProt P37238) (assay: ATG_mPPARg_XSP2: Attagene TRANS-FACTORIAL Multi-Species (XSP2) HepG2 Assay for mouse Peroxisome Proliferator-activated Receptor gamma (PPARg) (AID 2283830);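 further: hits are gains in reporter mRNA above DMSO so AC50 marks activation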).
Chain of mouse Peroxisome Proliferator-activated Receptor gamma (PPARg), Pparg (gene 19016) (P37238 whole entry, looked up, the tested form may be a part): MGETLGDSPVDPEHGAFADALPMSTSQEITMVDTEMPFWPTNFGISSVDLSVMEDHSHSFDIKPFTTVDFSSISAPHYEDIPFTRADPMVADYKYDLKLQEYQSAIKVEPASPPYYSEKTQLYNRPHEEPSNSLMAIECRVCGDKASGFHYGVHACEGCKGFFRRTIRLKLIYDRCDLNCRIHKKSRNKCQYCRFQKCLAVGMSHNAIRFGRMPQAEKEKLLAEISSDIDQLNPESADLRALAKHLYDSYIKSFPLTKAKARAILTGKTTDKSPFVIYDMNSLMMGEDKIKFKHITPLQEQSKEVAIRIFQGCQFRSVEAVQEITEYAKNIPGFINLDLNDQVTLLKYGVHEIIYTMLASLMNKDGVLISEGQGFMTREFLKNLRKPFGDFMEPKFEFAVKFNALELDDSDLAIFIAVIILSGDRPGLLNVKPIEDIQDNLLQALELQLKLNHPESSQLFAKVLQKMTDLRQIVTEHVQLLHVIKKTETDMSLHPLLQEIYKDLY
Summary of the method: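 Multiplexed TRANS reporter readout: after 24 h chemical exposure of transfected HepG2 cells (with 3 nM 6-alpha-fluorotestosterone, 1.5 nM norgestrel present), RNA reverse-transcribed, amplified, 6-FAM-labelled and resolved by capillary electrophoresis; mouse PPARg-Gal4 induction scored against DMSO.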
For Clc1nc(Cl)c(Cl)c(Cl)c1Cl, the AC50 was 1.48 µM (active) and 2.05 µM (active). For Oc1ccc2c(c1)-c1ccccc1C2, the AC50 was 43.9 µM (active) and 49.3 µM (active). With O=P(OC(CCl)CCl)(OC(CCl)CCl)OC(CCl)CCl the AC50 was 26.2 µM (active).

What follows are molecules tested against Nuclear receptor subfamily 1 group I member 2 (Mus musculus) (UniProt O54915) (assay: ATG_mPXR_XSP2: Attagene TRANS-FACTORIAL Multi-Species (XSP1) HepG2 Assay for mouse Pregnane X Receptor (PXR) (AID 2283831)).
Chain of Nuclear receptor subfamily 1 group I member 2 (Mus musculus) (O54915 whole entry, looked up, the tested form may be a part): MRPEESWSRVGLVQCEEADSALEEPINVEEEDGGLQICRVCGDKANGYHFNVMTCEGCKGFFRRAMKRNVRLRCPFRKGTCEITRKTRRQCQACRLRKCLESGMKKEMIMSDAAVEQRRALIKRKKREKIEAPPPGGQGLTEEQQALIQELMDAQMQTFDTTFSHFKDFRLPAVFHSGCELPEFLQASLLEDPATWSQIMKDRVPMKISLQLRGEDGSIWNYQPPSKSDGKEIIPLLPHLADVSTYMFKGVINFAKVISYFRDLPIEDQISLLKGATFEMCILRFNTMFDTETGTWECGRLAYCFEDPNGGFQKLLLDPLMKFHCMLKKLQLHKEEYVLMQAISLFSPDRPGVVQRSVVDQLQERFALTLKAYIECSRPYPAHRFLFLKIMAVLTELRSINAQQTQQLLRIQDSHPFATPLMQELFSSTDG
Summary of the method: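 Human liver HepG2 cells expressing exogenous receptor-GAL4 chimeras were exposed to test chemicals for 24 h. Induction of reporter mRNA was scored as gain of fluorescence signal over DMSO controls.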
In the case of Clc1nc(Cl)c(Cl)c(Cl)c1Cl, the outcome is reported as “inactive”. Oc1ccc2c(c1)-c1ccccc1C2 was tested, and the AC50 was 17.1 µM (active) and 44.2 µM (active). In the case of O=P(OC(CCl)CCl)(OC(CCl)CCl)OC(CCl)CCl, the AC50 is reported as 703 nM (active).

The molecules below were run against zebrafish Thyroid Hormone Receptor alpha (TRa), thraa (gene 30670) (UniProt Q98867) (assay: ATG_zfTRa_XSP2: Attagene TRANS-FACTORIAL Multi-Species (XSP1) HepG2 Assay for zebrafish Thyroid Hormone Receptor alpha (TRa) (AID 2283832);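 further: actives raise zebrafish TRa-Gal4 reporter transcript above DMSO baseline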).
Chain of zebrafish Thyroid Hormone Receptor alpha (TRa), thraa (gene 30670) (Q98867 whole entry, looked up, the tested form may be a part): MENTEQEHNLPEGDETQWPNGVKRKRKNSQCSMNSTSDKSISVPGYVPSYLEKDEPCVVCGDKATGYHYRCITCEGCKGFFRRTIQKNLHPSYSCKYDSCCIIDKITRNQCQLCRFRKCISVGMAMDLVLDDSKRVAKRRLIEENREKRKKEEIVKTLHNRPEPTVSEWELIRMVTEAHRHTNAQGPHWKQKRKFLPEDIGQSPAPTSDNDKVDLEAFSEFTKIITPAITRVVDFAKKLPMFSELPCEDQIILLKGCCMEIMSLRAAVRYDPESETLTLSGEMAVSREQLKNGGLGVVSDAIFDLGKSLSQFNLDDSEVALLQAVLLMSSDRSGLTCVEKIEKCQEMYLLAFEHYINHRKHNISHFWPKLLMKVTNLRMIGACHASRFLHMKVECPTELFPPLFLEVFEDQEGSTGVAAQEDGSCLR
Summary of the method: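 Multiplexed TRANS reporter format in HepG2; the medium also contained 3 nM 6-alpha-fluorotestosterone and 1.5 nM norgestrel. Reporter mRNA after 24 h read by RT-PCR and capillary electrophoresis, scored as induction over DMSO.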
In the case of Clc1nc(Cl)c(Cl)c(Cl)c1Cl, the outcome is reported as “inactive”. Oc1ccc2c(c1)-c1ccccc1C2 was tested, and the outcome was “inactive”. O=P(OC(CCl)CCl)(OC(CCl)CCl)OC(CCl)CCl was tested, and the outcome was “inactive”.

Each molecule was assayed against zebrafish Thyroid Hormone Receptor beta (TRb), thrb (gene 30607) (UniProt Q9PVE4) (assay: ATG_zfTRb_XSP2: Attagene TRANS-FACTORIAL Multi-Species (XSP1) HepG2 Assay for zebrafish Thyroid Hormone Receptor beta (TRb) (AID 2283836)).
Chain of zebrafish Thyroid Hormone Receptor beta (TRb), thrb (gene 30607) (Q9PVE4 whole entry, looked up): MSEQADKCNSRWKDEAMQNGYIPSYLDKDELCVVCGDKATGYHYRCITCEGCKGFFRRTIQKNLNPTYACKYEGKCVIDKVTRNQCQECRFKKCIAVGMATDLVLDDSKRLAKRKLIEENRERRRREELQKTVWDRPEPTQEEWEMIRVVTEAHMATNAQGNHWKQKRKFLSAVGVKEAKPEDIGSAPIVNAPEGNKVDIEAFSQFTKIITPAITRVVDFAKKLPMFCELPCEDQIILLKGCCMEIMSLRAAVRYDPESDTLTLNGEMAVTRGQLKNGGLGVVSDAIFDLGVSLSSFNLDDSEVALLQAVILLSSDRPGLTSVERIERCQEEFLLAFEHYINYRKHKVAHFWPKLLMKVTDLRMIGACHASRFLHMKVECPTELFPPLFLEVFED
Summary of the method: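 Multiplexed trans-activation in HepG2 cells, 24 h treatment, with reporter mRNA read by RT-PCR and capillary electrophoresis. Gain-of-signal against DMSO.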
Clc1nc(Cl)c(Cl)c(Cl)c1Cl was tested, and the outcome was “inactive”. For Oc1ccc2c(c1)-c1ccccc1C2, the outcome was “inactive”. In the case of O=P(OC(CCl)CCl)(OC(CCl)CCl)OC(CCl)CCl, the outcome is reported as “inactive”.
